Measurements reported in PubChem BioAssay (Tox21).
Records with an inconclusive call do not appear. A call without a number means that no potency is given here. Activity calls are given as the source filed them. Unless noted, the call rests on the fitted dose curve; in most records, active means well fitted curve in the direction sought with a large enough effect in the repeat runs; inconclusive means weak or mixed curves; inactive means no such curve, though single readings can be large; an effect the other way counts as inactive or inconclusive.

What was measured:
[1] = qHTS assay to identify aromatase inhibitors - cell viability counter screen (AID 743084);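 further: cells stimulated with testosterone during compound exposure; nearly all actives have a fitted effect of over 55% in size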
[2] = target: Aryl hydrocarbon receptor (Homo sapiens) (UniProt P35869); assay: qHTS assay to identify small molecule that activate the aryl hydrocarbon receptor (AhR) signaling pathway (AID 743085); further: nearly all actives have a fitted effect of over 15% in size; further: potency means the concentration at half of the fitted maximal effect;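 on activation: HG2L7.5c1 human HepG2 liver cells with stably integrated DRE-driven firefly reporter; series mostly up to about 70 µM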
How it was run: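 Reporter assay in engineered HepG2 line HG2L7.5c1, whose plasmid carries twenty dioxin responsive elements upstream of firefly luciferase. Treatment lasted 24 h at 37C; ONE-Glo luminescence gauged induction.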

[3] = qHTS assay to identify small molecule that activate the aryl hydrocarbon receptor (AhR) signaling pathway - cell viability counter screen (AID 743086);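 further: HepG2 liver cells carrying the AhR DRE luciferase reporter; series mostly up to about 70 µM; nearly all actives have a fitted effect of over 45% in size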
How it was run: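 HepG2-AhR-luc (HG2L7.5c1) cells, 4000/well, treated 24 h at 37 C with compound; viability measured as CellTiter-Fluor fluorescence after 30 min in the same wells as the luciferase read.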

[4] = target: Peroxisome proliferator-activated receptor gamma (Homo sapiens) (UniProt P37231); assay: qHTS assay to identify small molecule agonists of the peroxisome proliferator-activated receptor gamma (PPARg) signaling pathway (AID 743094; active means well fitted activation curve with a large enough effect in the signal ratio in the repeat runs, not every such curve was filed as active; the % refers to the signal ratio; further: potency means the concentration at half of the fitted maximal effect)
How it was run: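 Following 5 h plating at 37C, PPARg-bla HEK293H cells receive compound or DMSO for 17 h; fluorescence intensity is recorded after LiveBLAzer B/G loading for 1 h at room temperature.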

[5] = target: Peroxisome proliferator-activated receptor gamma (Homo sapiens) (UniProt P37231); assay: qHTS assay to identify small molecule antagonists of the peroxisome proliferator-activated receptor gamma (PPARg) signaling pathway (AID 743191; calls by dose curve; further: series mostly up to about 63 µM; nearly all actives have a fitted effect of over 30% in size)
How it was run: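 GeneBLAzer PPARg UAS-bla HEK293H cells, 5 h post-plating, exposed to compounds 17 h at 37C. LiveBLAzer B/G FRET substrate added for 1 h at room temperature; beta-lactamase reporter read by fluorescence intensity.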

[6] = qHTS assay to identify small molecule antagonists of the peroxisome proliferator-activated receptor gamma (PPARg) signaling pathway - cell viability counter screen (AID 743194); further: nearly all actives have a fitted effect of over 55% in size
How it was run: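 Cytotoxicity counter screen in PPARg-bla HEK293H cells, same wells as reporter assay. Compounds plus 50 nM rosiglitazone (final) for 17 h at 37 C, then viability read by CellTiter-Glo luminescence.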

[7] = qHTS assay for small molecule agonists of the antioxidant response element (ARE) signaling pathway (AID 743202; active means well fitted activation curve with a large enough effect in the signal ratio in the repeat runs, not every such curve was filed as active; the % refers to the signal ratio)
How it was run: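 Agonist mode reporter screen: HepG2 cells with ARE-controlled beta-lactamase are incubated with test compounds for 16 h at 37 C, and beta-lactamase activity is measured as fluorescence of cleaved B/G FRET substrate.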

[8] = qHTS assay for small molecule agonists of the antioxidant response element (ARE) signaling pathway - cell viability counter screen (AID 743203; calls by dose curve; further: nearly all actives have a fitted effect of over 55% in size)
How it was run: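 Compounds in DMSO were pinned onto ARE-bla HepG2 cells plated 5 hrs earlier at 2,000 cells/well. Sixteen hours later at 37C/5% CO2, CellTiter-Glo was added and luminescence measured after 30 min at room temperature.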

[9] = qHTS assay for small molecule activators of the heat shock response signaling pathway - cell viability counter screen (AID 743209); further: nearly all actives have a fitted effect of over 50% in size
How it was run: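 Counter screen for cytotoxicity in HeLa HSE-bla reporter cells. Treatment was 5 h at 37 C; viability was detected by luminescent ATP assay (CellTiter-Glo) in the same wells as the beta-lactamase read.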

[10] = qHTS assay for small molecule activators of the heat shock response signaling pathway (AID 743210; active means well fitted activation curve with a large enough effect in the signal ratio in the repeat runs, with a control signal flat, not every such curve was filed as active; the % refers to the signal ratio;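 further: HeLa cells with beta-lactamase reporter driven by heat shock elements; series mostly up to about 63 µM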)
How it was run: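 Quantitative high-throughput format using an engineered HeLa line in which heat shock response elements drive beta-lactamase; after 5 h with compound, cells received a B/G FRET substrate and fluorescence was read.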

Sequence of Peroxisome proliferator-activated receptor gamma (Homo sapiens) (P37231 whole entry, looked up): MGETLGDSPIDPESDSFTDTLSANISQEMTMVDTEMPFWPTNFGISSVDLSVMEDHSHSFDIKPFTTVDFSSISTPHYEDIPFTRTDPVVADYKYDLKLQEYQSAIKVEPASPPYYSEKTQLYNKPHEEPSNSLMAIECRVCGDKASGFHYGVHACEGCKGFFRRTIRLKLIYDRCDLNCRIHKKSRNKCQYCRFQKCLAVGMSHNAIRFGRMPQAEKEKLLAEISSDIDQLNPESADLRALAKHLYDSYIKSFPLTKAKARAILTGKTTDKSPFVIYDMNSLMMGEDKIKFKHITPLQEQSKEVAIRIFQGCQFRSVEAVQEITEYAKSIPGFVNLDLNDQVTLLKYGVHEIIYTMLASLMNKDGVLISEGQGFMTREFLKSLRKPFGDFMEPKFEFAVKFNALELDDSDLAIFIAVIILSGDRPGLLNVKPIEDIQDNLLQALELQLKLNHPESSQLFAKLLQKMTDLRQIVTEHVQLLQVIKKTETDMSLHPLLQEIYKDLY
Sequence of Aryl hydrocarbon receptor (Homo sapiens) (P35869 whole entry, looked up): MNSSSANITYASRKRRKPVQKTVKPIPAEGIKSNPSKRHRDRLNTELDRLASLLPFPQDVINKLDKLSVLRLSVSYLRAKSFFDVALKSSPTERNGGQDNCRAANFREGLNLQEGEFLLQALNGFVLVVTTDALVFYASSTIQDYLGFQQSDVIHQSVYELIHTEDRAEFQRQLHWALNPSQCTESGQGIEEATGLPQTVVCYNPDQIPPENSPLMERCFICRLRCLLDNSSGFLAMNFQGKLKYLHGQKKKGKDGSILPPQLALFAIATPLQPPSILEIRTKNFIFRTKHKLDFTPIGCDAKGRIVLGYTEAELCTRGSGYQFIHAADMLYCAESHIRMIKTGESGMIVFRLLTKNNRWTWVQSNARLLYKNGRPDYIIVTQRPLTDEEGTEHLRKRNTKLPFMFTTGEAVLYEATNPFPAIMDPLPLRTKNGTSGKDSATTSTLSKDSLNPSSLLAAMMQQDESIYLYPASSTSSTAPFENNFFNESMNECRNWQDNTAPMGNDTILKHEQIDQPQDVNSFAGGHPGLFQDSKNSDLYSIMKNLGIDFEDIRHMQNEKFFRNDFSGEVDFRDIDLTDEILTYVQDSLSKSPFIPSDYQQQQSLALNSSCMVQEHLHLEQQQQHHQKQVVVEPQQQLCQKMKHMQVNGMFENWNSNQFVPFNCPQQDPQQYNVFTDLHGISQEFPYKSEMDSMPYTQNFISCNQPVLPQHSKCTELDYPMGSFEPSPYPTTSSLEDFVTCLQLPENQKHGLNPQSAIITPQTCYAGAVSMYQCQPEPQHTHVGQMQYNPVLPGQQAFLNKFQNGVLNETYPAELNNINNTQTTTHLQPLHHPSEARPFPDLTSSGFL

Row | Compound | Potency [1] | Potency [2] | outcome [3] | Potency [4] | Potency [5] | Potency [6] | Potency [7] | Potency [8] | outcome [9] | Potency [10]
1 | CCC(=O)Nc1ccc(O)cc1 | inactive | inactive | inactive | inactive | inactive | inactive | inactive | inactive | inactive | 
2 | CC(=O)Nc1ccc(C)c(Cl)c1 | inactive | inactive | inactive | inactive | inactive | inactive | inactive | inactive | inactive | inactive
3 | Oc1ccccc1C=NCc1ccccc1 | inactive | inactive | inactive | inactive | inactive | inactive | inactive | inactive | inactive | inactive
4 | COc1ccccc1OCC(O)COC(N)=O (stereo not given) | inactive | inactive | inactive | inactive | inactive | inactive | inactive | inactive | inactive | 
5 | Cc1nnc(SCC2=C(C(=O)O)N3C(=O)[C@@H](NC(=O)Cn4cnnn4)[C@H]3SC2)s1 | inactive | inactive | inactive | inactive | inactive | inactive |  | inactive | inactive | 
6 | CC1(C)O[C@@H]2C[C@H]3[C@@H]4CCC5=CC(=O)CC[C@]5(C)[C@@]4(F)[C@@H](O)C[C@]3(C)[C@]2(C(=O)CCl)O1 | inactive | inactive | inactive | inactive | inactive | inactive |  | inactive | inactive | 
7 | COc1nc(C)nc(NC(=O)NS(=O)(=O)c2ccccc2OCCCl)n1 | inactive | inactive | inactive | inactive | inactive | inactive | inactive | inactive | inactive | 
8 | Clc1cccc(-c2cc(Cl)cc(Cl)c2)c1 | inactive | inactive | inactive | inactive | inactive | inactive | inactive |  | inactive | 
9 | O=C1C=CC(=O)O1 | inactive | inactive | inactive | inactive | inactive | inactive | inactive |  | inactive | 
10 | CCCCNCCCC | inactive | inactive | inactive | inactive | inactive | inactive | inactive | inactive | inactive | inactive
11 | Cc1ccc([N+](=O)[O-])c(N)c1 | inactive | inactive | inactive | inactive | inactive | inactive | inactive |  | inactive | inactive
12 | CCN[C@H]1CN(CCCOC)S(=O)(=O)c2sc(S(N)(=O)=O)cc21 | inactive | inactive | inactive | inactive | inactive | inactive | inactive | inactive | inactive | inactive
13 | CN1CCN(c2c(F)cc3c(=O)c(C(=O)O)cn(CCF)c3c2F)CC1 | inactive | inactive | inactive | inactive | inactive | inactive | inactive | inactive | inactive | inactive
14 | Nc1cccc(S(=O)(=O)O)c1 | inactive | inactive | inactive | inactive | inactive | inactive | inactive | inactive | inactive | inactive
15 | CC1=C(O)C(=O)OC1C (stereo not given) | inactive | inactive | inactive | inactive | inactive | inactive | inactive | inactive | inactive | inactive
16 | Cc1c(C(=O)NCCO)[n+](=O)c2ccccc2n1[O-] | inactive | inactive | inactive | inactive | inactive | inactive | inactive | inactive | inactive | inactive
17 | C1CSCCS1 | inactive | inactive | inactive | inactive | inactive | inactive | inactive | inactive | inactive | inactive
18 | ICCc1ccccc1 | inactive | inactive | inactive | inactive | inactive | inactive | inactive | inactive | inactive | 
19 | CC1=CC(=O)CC(C)(C)C1=O | inactive | inactive | inactive | inactive | inactive | inactive |  | inactive | inactive | 
20 | O=C(O)c1cccc(Cl)c1Cl | inactive | inactive | inactive | inactive | inactive | inactive | inactive | inactive | inactive | inactive
21 | O=Cc1ccc(F)c(Br)c1 | inactive | inactive | inactive | inactive | inactive | inactive | inactive | inactive | inactive | inactive
22 | O=C1N(c2ccccc2)c2ccccc2C1(Cc1ccncc1)Cc1ccncc1 | inactive | inactive | inactive | inactive | inactive | inactive |  | inactive | inactive | 
23 | CCN(CC)CC1CCCCN1CC(=O)N1c2ccccc2C(=O)Nc2cccnc21 (stereo not given) | inactive | inactive | inactive | inactive | inactive | inactive | inactive | inactive | inactive | 
24 | C[C@@H]1CN(c2c(F)c(N)c3c(=O)c(C(=O)O)cn(C4CC4)c3c2F)C[C@H](C)N1 | inactive | inactive | inactive | inactive | inactive | inactive | inactive | inactive | inactive | inactive
25 | CO[C@@]1(NC(=O)CSCC#N)C(=O)N2C(C(=O)O)=C(CSc3nnnn3C)CS[C@@H]21 | inactive | inactive | inactive | inactive | inactive | inactive | inactive |  | inactive | inactive
26 | C[C@@H](N)C(=O)O | inactive | inactive | inactive | inactive | inactive | inactive | inactive | inactive | inactive | 

Row | Compound | Potency [1] | Potency [2] | outcome [3] | Potency [4] | Potency [5] | Potency [6] | Potency [7] | Potency [8] | outcome [9] | Potency [10]
27 | O=c1[nH]cnc2c1ncn2[C@@H]1O[C@H](CO)[C@@H](O)[C@H]1O | inactive | inactive | inactive | inactive | inactive | inactive | inactive | inactive | inactive | 
28 | CCCCC1CCC(=O)O1 (stereo not given) | inactive | inactive | inactive | inactive | inactive | inactive | inactive | inactive | inactive | inactive
29 | CC(C)O | inactive | inactive | inactive | inactive | inactive | inactive | inactive | inactive |  | 
30 | CN(CC1(C)CCCO1)S(=O)(=O)c1ccc(Cl)c(S(N)(=O)=O)c1 (stereo not given) | inactive | inactive | inactive | inactive | inactive | inactive | inactive | inactive | inactive | inactive
31 | CCOc1ccc(NC(N)=O)cc1 | inactive | inactive | inactive | inactive | inactive | inactive | inactive | inactive | inactive | inactive
32 | NC/C=C/C(=O)O | inactive | inactive | inactive | inactive | inactive | inactive | inactive | inactive | inactive | inactive
33 | CCCNC(C)(C)COC(=O)c1ccccc1 | inactive | inactive | inactive | 0.338 µM (active) | inactive | inactive | inactive |  | inactive | inactive
34 | CCC1(C)NC(=O)NC1=O (stereo not given) | inactive | inactive | inactive | inactive | inactive | inactive | inactive | inactive | inactive | 
35 | COC(C)CCO (stereo not given) | inactive | inactive | inactive | inactive | inactive | inactive | inactive | inactive | inactive | inactive
36 | CCN1CC(CCN2CCOCC2)C(c2ccccc2)(c2ccccc2)C1=O (stereo not given) | inactive | inactive | inactive | inactive | inactive | inactive |  | inactive | inactive | inactive
37 | Cc1cc2nc(N)sc2cc1C | inactive | 6.17 µM (active) | inactive | inactive | inactive | inactive | inactive | inactive | inactive | inactive
38 | CCOC(=O)NCCC[Si](OCC)(OCC)OCC | inactive | inactive | inactive | inactive | inactive | inactive | inactive |  | inactive | inactive
39 | CC(C)CC(=O)OCc1ccccc1 | inactive | inactive | inactive | inactive |  | inactive | inactive | inactive | inactive | inactive
40 | CC(=O)Oc1cc(C(C)C)c(OCCN(C)C)cc1C | inactive | inactive | inactive | inactive |  | inactive | inactive | inactive | inactive | inactive
41 | CCN(CC)CCNC(=O)COc1ccc(Cl)cc1 | inactive | inactive | inactive | inactive | inactive |  | inactive |  | inactive | inactive
42 | CCCCOc1cc(C(=O)NCCN(CC)CC)c2ccccc2n1 | inactive | inactive | inactive | inactive | inactive |  |  | inactive | inactive | inactive
43 | CCCCCCCCCCCCCCCCOP(=O)([O-])OCC[N+](C)(C)C | inactive | inactive | inactive | inactive |  |  | inactive |  |  | 
44 | COc1cc(N)c(Cl)cc1C(=O)NC1CCN(Cc2ccccc2)CC1 | inactive | inactive | inactive | inactive | inactive |  | inactive | inactive | inactive | 
45 | COc1ccc(Nc2ccc(OC)cc2)cc1 | inactive | inactive | inactive | inactive |  | inactive | inactive | inactive | inactive | inactive
46 | CCCCC(CC)COC(=O)COc1cc(Cl)c(Cl)cc1Cl (stereo not given) | inactive | inactive | inactive | inactive |  |  | inactive | inactive | inactive | inactive
47 | CCCCCCCCCC/C=C/C#N | inactive | inactive | inactive | inactive | inactive | inactive |  |  | inactive | 
48 | Cc1ccc(C=O)s1 | inactive | inactive | inactive | inactive |  | inactive | inactive |  | inactive | 
49 | CCCCCCCOC(=O)CCC | inactive | inactive | inactive | inactive |  |  | inactive | inactive | inactive | inactive
50 | N#Cc1ccc(C(c2ccc(C#N)cc2)n2cncn2)cc1 | inactive | inactive | inactive | inactive | inactive |  | inactive | inactive | inactive | inactive
51 | C=CC(C)(O)CC/C=C(\C)CCC=C(C)C (stereo not given) | inactive | inactive | inactive | inactive |  | inactive |  | inactive | inactive | inactive
52 | COC(=O)C(C)O (stereo not given) | inactive | inactive | inactive | inactive | inactive |  | inactive | inactive | inactive | inactive
